Measurements taken from PubChem BioAssay AID493185 (National Center for Advancing Translational Sciences (NCATS), 2011).
Values without a mark were called inactive. Active and inactive are the calls of the source. Calls follow the shape of the dose curve; as a rule, active = well fitted activation curve with a large enough effect; inconclusive = small, poorly fitted or top-dose-only effect; inactive = no such curve, though single readings can be large or run the other way.

Test: Counterscreen for Identifying a Potential Treatment of Ataxia-Telangiectasia: Hit Validation; as to activation: 0% is about no effect
Settings: cell-free AlphaLISA/AlphaScreen artifact counterscreen, PBS only, no cells; series mostly up to 76.9 µM; activation: at the top concentration
Excerpt: NIH Chemical Genomics Center [NCGC]
NIH Molecular Libraries Probe Centers Network [MLPCN]
Assay Submitter (PI): Wei Zheng and Yosef Shiloh
Ataxia-telangiectasia (A-T) is a devastating and progressive disease for which, there is no cure. Although A-T is a multisystem disease, it is stereotyped characterized by its neurological symptoms such as truncal ataxia, due to cerebellar cortical degeneration of the Purkinje and granule cells. Other symptoms of A-T are telangiectasias (dilated blood vessels), primary immunodeficiency, marked sensitivity to ionizing radiation (IR), chromosomal instability and predisposition to cancer.
The underlying genetic cause of A-T is null mutations in the ATM (A-T mutated) gene. ATM is a nuclear serine/threonine kinase that functions as a master regulator of the cellular responses to double strand breaks (DSBs) in the DNA. Upon activation by DSBs, ATM phosphorylates a plethora of downstream targets, including KAP-1 on […]. KAP-1 phosphorylation occurs shortly in response to DSBs and mediates global chromatin relaxation, which facilitates DSB repair. To screen for small molecules that will compensate for the loss of ATM in cells derived from A-T patients, we monitored KAP-1 phosphorylation as a readout for ATM-like activity using an AlphaLISA assay.
3. Library compounds, 23 nl, 76.7 - 0.61uM dilution series final concentration
4. Incubation, 60 min, 37C, 5% CO2, 95% humidity
6. Incubation, 30 min, 37C, 5% CO2, 95% humidity
7. Reagent, 1 ul, Premixed detection reagents and lysis buffer
8. Reagent, 1 ul, 0.6% Antifoam A
9. Incubation, 6 hr, 25C, 95% humidity
10. Readout, EnVision, EnVision plate reader. AlphaScreen 1536-well protocol
PBS was dispensed into medium-binding white solid-bottom tissue culture treated Kalypsys plates with a Multidrop dispenser. Detection reagent and lysis buffer was 3.75nM Rab-a-pKAP1 antibody bound to 75 ng/ul AlphaScreen SA donor bead, 3.75 nM Biot-M-a-KAP1 antibody bound to AlphaLISA protein A acceptor bead, 0.5x protease inhibitor cocktail and 0.25x PerkinElmer lysis buffer. EnVision protocol for 1536-well AlphaScreen read (30ms excitation, 100ms read), about 10 min/plate. This assay is similar to the primary screen but is without cells. It aims to identify artifacts of the assay platform and unspecific hits.
Potency is read from the fitted curve at half-maximal effect.

Compound | activation | Potency
OC(CN1CCCCC1)Cn1c2ccc(Cl)cc2c2cc(Cl)ccc21 (stereo not given) | -8.2% | –
CCOc1ccc(NC2=NCC(=O)N2Cc2cccs2)cc1 | 0% | –
O=C(c1ccc(F)cc1)c1ccc(N2CCCCC2)cc1 | 9.02% | –
O=C(C[n+]1cccc2ccccc21)c1ccc(NC(=O)c2ccccc2)cc1 | -3.85% | –
COc1ccc(-n2c(C)cc(=O)[nH]c2=O)cc1 | 2.46% | –
CCCCCCCCCn1ccc(=N)cc1 | -13.1% | –
COc1ccc(-c2nn(-c3ccccc3)cc2/C=C/C(=O)O)cc1[N+](=O)[O-] | -4.92% | –
O=C(O)c1nccnc1C(=O)Nc1ccccc1-c1ccccc1 | 9.02% | –
N#Cc1c2c(c(-n3cnc4ccccc43)n3c1nc1ccccc13)CCC2 | -10.7% | –
CCn1c(=NC(=O)CN2C(=O)CCC2=O)sc2c(OC)ccc(OC)c21 | -5.74% | –
COc1ccc(-c2nn(C)c(=O)[nH]2)cc1 | 6.56% | –
CCCCN(c1nc2ccccc2nc1Cl)S(=O)(=O)c1ccc(C)cc1 | -15.8% | –
CC(C)(C=O)C1=CC(=O)c2ccccc2C1=O | 0.752% | –
CCc1oc(C(=O)OC)cc1CSC(=N)N | -1.54% | –
O=C(CCC(=O)c1ccc(F)cc1)Nc1cccc(Br)c1 | -0.752% | –
CCS(=O)(=O)N1Cc2ccccc2CC1C(=O)Nc1cccc(OC)c1 (stereo not given) | -15.4% | –
N#Cc1c(-c2ccccc2)cc(-c2ccccc2)[nH]c1=O | 4.51% | –
CC12CCC(C(=O)NNc3ccc([N+](=O)[O-])cc3)(OC1=O)C2(C)C (stereo not given) | 0% | –
CCC(=O)Nc1ccc(S(=O)(=O)c2ccc(NC(=O)CC)cc2)cc1 | 7.69% | –
CCN1CCN(c2oc(COc3ccc(Cl)cc3)nc2C#N)CC1 | 78.5% | –

Compound | activation | Potency
O=C(O)c1ccc(/C=C/c2nc3ccccc3c(=O)[nH]2)cc1 | -12% | –
COc1ccccc1[C@H]1C(c2cccc(Cl)c2)=NN(c2ccccc2)[C@@H]1CO | – | 29.2 µM (active)
CCOc1ccc(C(=O)NC(=S)Nc2cccnc2)cc1[N+](=O)[O-] | -6.15% | –
O=C(CNCc1cccs1)Nc1ccc(OC(F)(F)F)cc1 | 0% | –
COc1cc(/C=C2\SC(=S)N(C(C(=O)O)c3ccccc3)C2=O)ccc1O (stereo not given) | -27.9% | –
Fc1cccc(Cl)c1/C=C/c1cnc2ccccc2n1 | -13.1% | –
O=C(O)CCCC(=O)N1N=C(c2ccccc2)CC1c1cccs1 (stereo not given) | -21.8% | –
FC(F)(F)c1cccc(OCC2CNC(=S)O2)c1 (stereo not given) | -12.3% | –
CSc1nc(SCC(=O)O)c2c3c(sc2n1)COC(C)(C)C3 | -10.5% | –
COc1ccc(NC(=O)C2CC2)cc1OC1CCCC1 | 8.2% | –
C=CCOC(=O)C1=C[C@H](c2coc3ccccc3c2=O)C[C@H](OCc2ccc(CO)cc2)O1 | -20.8% | –
Cc1c(Cc2ccccc2)c(NCCCO)n2c(nc3ccccc32)c1C#N | 24.8% | –
COc1ccc(Oc2ncnc3c2oc2ccc(Br)cc23)cc1 | -9.23% | –
CCOC(=O)c1ccccc1NC(=O)c1ccc2nc[nH]c2c1 | -1.54% | –
COc1cccc(CN2CCN(Cc3cc(OC)c(OC)cc3OC)CC2)c1 | -0.752% | –
C=CCSc1nc2ccccc2n1C(=O)/C=C/c1cc(OC)c(OC)c(OC)c1 | 2.26% | –
CCn1nc(C)c(/C=N/NC(=O)Cn2cncn2)c1C | 10.7% | –
COc1cc(/C=C2\CCOC2=O)cc(OC)c1OC | 17.2% | –
CC(=O)Nc1ccc(NC2=C(Cl)C(=O)c3ccccc3C2=O)cc1 | -32.3% | –
COc1cccc(C(=O)NOCc2ccc(C)cc2)c1OC | 8.46% | –
